Screening data (PubChem)
Hits are enriched below; roughly 27% of the tested compounds scored in any of these assays.
Cav3 T inh – human Cav3.2 channel inhibition, primary screen; O95180; Cav3.2-expressing cells, Fluo-4 calcium fluorescence FDSS; active compounds read low; B-score at 10 µM; 100,000 compounds, 4% hits;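 active = single-dose well whose peak fluorescence ratio is a statistical outlier from its plate by either plate-standardised score or position-corrected B-score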
CYP2C9 act – CYP2C9 (human) activation; activation factor at 5 µM; P11712; recombinant CYP2C9, luciferin-H conversion, luminescence; active compounds read high; factor 1 = untreated enzyme, 0 = blocked; 96,000 compounds, 1.4% hits;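 active = activation factor of 2 or more for CYP2C9 at a 5 µM dose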;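 note: 0 = sulfaphenazole-blocked wells and 1 = vehicle-only wells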
PTK2B oligo ant – blocks oligomerization of human Pyk2 in cells | z-score (the deposit names both 25 µM and 10 µM) | Q293 cells, Pyk2 FERM NanoBiT luminescence; active compounds read low | 99,000 compounds, 0.83% hits | AID 1347419;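 active = Z-score of -3 or lower, scaled per plate to the spread of control and sample wells; inactive = z-score above -3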;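 note: negative z-score means lost luminescence so less FERM oligomerization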
Target sequence (Q14289 whole entry, looked up): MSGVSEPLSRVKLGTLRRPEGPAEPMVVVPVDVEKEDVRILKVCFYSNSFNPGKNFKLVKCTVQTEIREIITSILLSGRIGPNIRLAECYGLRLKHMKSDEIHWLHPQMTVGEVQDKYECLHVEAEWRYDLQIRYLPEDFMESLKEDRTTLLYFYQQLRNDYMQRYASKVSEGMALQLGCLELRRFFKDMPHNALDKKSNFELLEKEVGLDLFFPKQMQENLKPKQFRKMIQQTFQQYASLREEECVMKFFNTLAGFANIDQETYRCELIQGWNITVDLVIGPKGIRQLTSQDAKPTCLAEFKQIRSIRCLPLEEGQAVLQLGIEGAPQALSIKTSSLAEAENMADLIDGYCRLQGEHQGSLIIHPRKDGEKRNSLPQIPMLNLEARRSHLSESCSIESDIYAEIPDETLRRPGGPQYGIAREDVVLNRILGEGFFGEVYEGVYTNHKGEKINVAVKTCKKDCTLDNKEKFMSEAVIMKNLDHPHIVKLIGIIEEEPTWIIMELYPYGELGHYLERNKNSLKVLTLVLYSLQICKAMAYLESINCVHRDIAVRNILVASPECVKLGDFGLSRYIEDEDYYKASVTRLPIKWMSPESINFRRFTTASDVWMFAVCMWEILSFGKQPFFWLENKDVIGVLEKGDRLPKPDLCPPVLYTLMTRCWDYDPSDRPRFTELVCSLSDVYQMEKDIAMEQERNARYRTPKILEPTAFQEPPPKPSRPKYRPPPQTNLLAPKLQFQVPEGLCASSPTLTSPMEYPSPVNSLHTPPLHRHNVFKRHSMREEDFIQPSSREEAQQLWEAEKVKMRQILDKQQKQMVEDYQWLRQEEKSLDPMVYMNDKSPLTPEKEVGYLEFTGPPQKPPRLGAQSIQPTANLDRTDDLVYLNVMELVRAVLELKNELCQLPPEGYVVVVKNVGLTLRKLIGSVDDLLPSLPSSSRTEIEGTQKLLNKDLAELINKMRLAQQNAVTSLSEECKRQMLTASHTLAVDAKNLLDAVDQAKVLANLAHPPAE
CYP2C9 inh – human CYP2C9 inhibition; CYP2C9 Supersomes, luciferin-H conversion, luminescence; 96,000 compounds, 20% hits; AID 777; P11712; inhibition, % at 5 µM;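 active = blocking of liver enzyme CYP2C9 beyond about 50% at 5 µM, limit read from the data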
CYP2C19 inh – blocks human cytochrome P450 2C19. CYP2C19 Supersomes, luciferin-H EGE luminescence, 30 min. 96,000 compounds, 21% hits. inhibition, % at 5 µM;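 active = CYP2C19 inhibition above a set limit at 5 µM in the primary screen, cut at about 50% in these data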;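 note: plate controls were negative control wells for no effect and 2.5 mM tranylcypromine positive control for full effect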
CYP2C19 act – increases human CYP2C19 enzyme activity | P33261 | recombinant CYP2C19, luciferin-H EGE luminescence; active compounds read high; 0 = fully inhibited enzyme, 1 = untreated enzyme | activation factor at 5 µM | 96,000 tested, under 10 active | AID 1025;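 active = activation factor of at least 2 at 5 µM in the primary screen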;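 note: 0 = wells with 2.5 mM tranylcypromine and 1 = vehicle-only wells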
* marks the source's active call; other numbers are inactive results; nt = not tested or not shown.

SMILES	Cav3 T inh	CYP2C9 act	PTK2B oligo ant	CYP2C9 inh	CYP2C19 inh	CYP2C19 act
COc1cccc(OC)c1C(=O)n1nc(C)cc1C	0.0754	1.2	0.77	-23.4	2.0	1
O=C(O)CN1C(=O)SC(Nc2ccc(Cl)cc2)C1=O (centres undefined)	-0.593	1	-0.25	0.0	15.9	0.8
O=C(Nc1ccccc1C(=O)NCc1ccco1)c1ccccc1	nt	0.3	-1.58	73.8*	54.3*	0.5
COC(=O)c1ccccc1NC(=O)c1ccco1	-0.13	1.2	-0.45	-22.4	14.8	0.9
Cc1ccc(S(=O)(=O)/N=C(/NC(=S)Nc2cccc(C)c2)c2ccccc2)cc1	nt	0.6	-0.63	40.0	20.0	0.8
COc1ccc2cc(CN(Cc3ccco3)C(c3nnnn3C3CCCCC3)C(C)C)c(=O)[nH]c2c1 (centres undefined)	nt	0.6	-0.5	45.0	20.4	0.8
COc1ccc(C2c3c(oc4c(C)cc(C)cc4c3=O)C(=O)N2Cc2cccnc2)cc1OC (centres undefined)	nt	1.1	nt	-12.5	-15.0	1.1
O=C(Nn1c(-c2ccccc2)nc2ccccc2c1=O)c1cccs1	nt	nt	-0.41	nt	nt	nt
CCCCn1c(=O)[nH]c(=O)c2c1nc(-c1ccc(C#N)cc1)n2C1CCCC1	-0.639	0.4	-0.76	61.5*	25.2	0.7
O=C(CN(Cc1cccs1)C(=O)CN1C(=O)COc2ccccc21)NCc1ccco1	-0.139	0.9	0.09	13.4	12.1	0.9
CCCCCCCC(=O)Nc1ccc(C(=O)N/N=C/c2cccc([N+](=O)[O-])c2)cc1	-0.289	0.9	-0.86	12.1	-4.9	1
Cc1ccc(N2C(=O)CSC2c2ccccn2)cc1Cl (centres undefined)	0.0862	1.3	-0.63	-30.5	28.0	0.7
Cc1cc(=O)oc2c(C)c(OCC(=O)N(C)C)ccc12	0.0429	0.6	-0.27	36.4	11.1	0.9
O=C(COc1ccc(S(=O)(=O)NC2CCCCC2)cc1)NC1CCCCC1	-3.34	nt	2.64	nt	nt	nt
O=C(O)C1CC=CCC1C(=O)NCCc1cccc(Cl)c1 (centres undefined)	-0.259	1.1	-0.26	-9.7	5.6	0.9
C1=C(CCNCC2CCCCC2)CCCC1	nt	1	1.12	-0.8	88.2*	0.1
O=c1c2ccccc2sn1-c1ccccc1	0.714	0.3	-0.12	74.8*	44.2	0.6
CNc1cccccc1=S	-1.62	0.9	-0.02	11.0	-0.2	1
CCN1C(=O)/C(=C\c2cccs2)C(C(=O)OC)=C1C	0.638	0.5	0	51.3*	13.5	0.9
Cc1ccc(S(=O)(=O)NCC2CCC(C(=O)NCc3ccco3)CC2)cc1 (centres undefined)	0.228	0.5	1.06	45.9	53.5*	0.5
O=C(c1ccc(Cl)c(S(=O)(=O)NCc2ccco2)c1)N1CCN(c2ccc(F)cc2)CC1	-0.945	1	0.01	0.2	24.3	0.8
COc1ccc(Cn2nnnc2C(C(C)C)N2CCc3ccccc32)cc1 (centres undefined)	-2.55	0.3	-1.02	68.3*	71.3*	0.3
C/C(=N\NS(=O)(=O)c1ccc(C)cc1)c1ccc(Br)s1	-3.06	0.3	0.82	70.7*	57.7*	0.4
Cc1noc(C)c1COC(=O)c1cccnc1SCC(=O)Nc1ccc2c(c1)OCO2	-3.61	0.3	0.93	74.0*	28.4	0.7
O=C(OCc1ccc2c(c1)OCO2)c1ccc(S(=O)(=O)N2CCCC2)cc1	-0.588	0	0.16	97.4*	82.9*	0.2
SMILES	Cav3 T inh	CYP2C9 act	PTK2B oligo ant	CYP2C9 inh	CYP2C19 inh	CYP2C19 act
O=C(Nc1nonc1NC(=O)C1CCCCC1)C1CCCCC1	-0.869	0.7	0.33	27.0	14.0	0.9
O=C(COc1ncnc2sccc12)N1CCc2ccccc2C1	-0.958	0.7	-0.08	30.9	59.1*	0.4
COC(=O)c1cc(OC)c(OC)cc1NC(=O)c1c(-c2ccccc2Cl)noc1C	-2.86	0.4	-1.55	56.4*	41.5	0.6
Cc1cccc2cc(C#N)c(NCCNS(=O)(=O)c3ccc4c(c3)OCCO4)nc12	-4.19*	0.4	0.35	56.9*	53.1*	0.5
CCC(OC(=O)c1cc2sccc2n1C)C(=O)NCc1ccco1 (centres undefined)	-2.02	0.3	0	71.9*	53.9*	0.5
CCN1C(=O)c2ccccc2S(=O)(=O)c2ccc(C(=O)NCc3cccnc3)cc21	-0.425	0	nt	97.8*	58.5*	0.4
CC(=O)Nc1ccc(C(=O)CSc2nc3ccccc3n2CC(=O)N2CCCC2)cc1	0.317	0.6	0.63	42.3	24.0	0.8
CC(=O)Nc1cccc(NC(=O)CSc2nnc(Cc3cccn3C)n2CCc2ccccc2)c1	-0.974	0.6	0.34	38.7	38.3	0.6
O=C(CCCn1c(=O)[nH]c2cc(Cl)ccc2c1=O)NCCCN1CCCC1=O	0.0711	0.9	0.44	11.6	-12.5	1.1
CCCOC(=O)CSC1=C(C#N)C(c2ccccc2OC)C(C#N)C(=O)N1 (centres undefined)	0.622	0.6	0.19	41.7	37.7	0.6
Cc1oc(-c2ccccc2)[n+]([O-])c1C	-0.84	0.9	-0.52	6.5	0.6	1
COc1ccc(N2CCN(C(c3cccs3)c3nnnn3C3CCCC3)CC2)cc1 (centres undefined)	-3.1	0.4	-2	64.2*	28.9	0.7
Cc1ccccc1C(=O)c1c[nH]c(C(=O)NCc2cccs2)c1	-0.661	1	-1.1	-1.6	-7.2	1.1
COc1ccc(N=C2SC(CC(=O)Nc3ccc(OC)cc3OC)C(=O)N2C)cc1 (centres undefined)	-0.78	0.5	-1.33	52.0*	49.2	0.5
COc1oc(-c2ccccc2)nc1C(F)(F)F	0.00314	1.1	0.57	-12.1	-12.5	1.1
CCOC(=O)C1=C(C)N(C)C(C)=C(C(=O)OCC)C1c1ccccn1	0.168	0.1	-0.99	86.3*	50.0*	0.5
CCn1c(-c2ccccc2)c[nH]c1=S	1.26	0.7	1.71	31.4	58.4*	0.4
O=C(/C=C/c1ccccc1)N1CCN(c2ccccn2)CC1	0.429	0.5	0.11	52.9*	47.5	0.5
CC(=O)c1cc(C#N)c(SCc2ccncc2)nc1C	0.334	0.1	-0.35	93.1*	97.0*	0
O=C(Nc1cc(C(F)(F)F)ccc1N1CCOCC1)c1cccc(F)c1	-0.0197	1	0.97	4.1	82.9*	0.2
O=C(Nc1ccc2ccccc2c1)c1cccnc1	0.881	0.9	0	7.7	17.0	0.8
CCCC(c1nnnn1Cc1ccc(OC)cc1)N1CCN(c2ccccc2)CC1 (centres undefined)	nt	0.2	-0.4	82.1*	44.5	0.6
CN(C)c1cc(O)c(C(=S)Nc2ccccc2)c(N(C)C)c1	nt	0.9	-1.7	5.0	79.3*	0.2
N#Cc1nc(COc2ccc(Br)cc2)oc1N1CCCC1	-3.23	0.4	-1.48	64.7*	99.3*	0
Cc1noc(/C=C/N(C)C)c1S(=O)(=O)N1CCCC(C(=O)N2CCCCC2)C1 (centres undefined)	1.48	0.4	nt	57.7*	3.1	1
COC(=O)CSc1nnc([C@H](CC(C)C)NC(=O)OC(C)(C)C)o1	0.626	0.9	-1.04	5.5	65.7*	0.3
